± gives the standard deviation of the averaged measurements.
tested on: HCT116; assay: cell viability (CellTiter-Glo) relative to plate median (fraction of plate median); higher = more viable cells; conditions: 5 µM; treatment time 24 h; reporter: TCF4/Wnt
How it was run: (§1)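 Luminescence, normalised well by well to the plate median, is tabulated as a mean of independent replicates. There were two replicates, run on colorectal cancer lines stably transduced with lentiviral TCF/Wnt firefly luciferase reporters and dosed with library compounds at a final 5 µM for 24 h. Readouts were firefly luciferase or CellTiterGlo on parallel plates.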

Row | SMILES | cell viability
1 | CCC1(C)OC(=O)N(C)C1=O (stereo unspecified) | 0.873 ± 0.078
2 | C=C1CC[C@@H]2[C@](C)(CO)[C@H](O)CC[C@@]2(C)[C@@H]1C/C=C1/C(=O)OC[C@H]1O | 0.963 ± 0.052
3 | C=CC[C@@H]1/C=C(\C)C[C@H](C)C[C@H](OC)[C@H]2O[C@@](O)(C(=O)C(=O)N3CCCC[C@H]3C(=O)O[C@H](/C(C)=C/[C@@H]3CC[C@@H](O)[C@H](OC)C3)[C@H](C)[C@@H](O)CC1=O)[C@H](C)C[C@@H]2OC | 1.05 ± 0.014
4 | COc1cc2c(cc1OC)-c1cc3ccc(OC)c(OC)c3c[n+]1CC2 | 0.896 ± 0.16

tested on: SW480; assay: as above; conditions: 5 µM; treatment time 24 h; reporter: 7TFP
How it was run: as §1

Row | SMILES | cell viability
5 | Cc1ccc(C(=O)c2ccc(CC(=O)O)n2C)cc1 | 1 ± 0.053
6 | CC[C@H]1OC(=O)[C@H](C)[C@@H](O[C@H]2C[C@@](C)(OC)[C@@H](O)[C@H](C)O2)[C@H](C)[C@@H](O[C@@H]2O[C@H](C)C[C@H](N(C)C)[C@H]2O)[C@](C)(O)C[C@@H](C)CN(C)[C@H](C)[C@@H](O)[C@]1(C)O | 1.01 ± 0.049
7 | COc1ccc2ccc(=O)oc2c1 | 0.97 ± 0.0071
8 | CCC(=O)O[C@@H]1[C@@H](OC2C(C)/C=C/C(=O)OC(C)C(CO[C@@H]3O[C@H](C)[C@@H](OC(=O)CC)[C@@H](OC)[C@H]3OC)C3OC3/C=C/C(=O)C(C)(O)CC2C)O[C@@H](C)C[C@H]1OC (stereo partly specified) [Chalcomycin B] | 1.11 ± 0.071
9 | Nc1nc2c(ncn2COCCO)c(=O)[nH]1 | 0.955 ± 0.078
10 | CC1(C)CC[C@]2(C)CC[C@]3(C)C(=CC[C@@H]4[C@@]5(C)CC[C@H](O)C(C)(C)[C@@H]5CC[C@]43C)[C@@H]2C1 [beta-AMYRIN] | 0.994 ± 0.093
11 | O=C(O)c1ccccc1Nc1ccccc1 | 1.04 ± 0.057
12 | C[C@@H]1O[C@@H](O[C@H]2[C@H](O[C@H]3CC[C@@]4(C)[C@@H](CC[C@]5(C)[C@@H]4CC=C4[C@@H]6CC(C)(C)CC[C@]6(C(=O)O)CC[C@]45C)[C@]3(C)CO)OC[C@H](O)[C@@H]2O)[C@H](O)[C@H](O)[C@H]1O | 1.03 ± 0.098
13 | CC(=O)Nc1ccccc1 | 0.966 ± 0.0042
14 | CC(=O)OCC(=O)[C@@]1(O)[C@H](OC(C)=O)C[C@H]2[C@@H]3CCC4=CC(=O)C=C[C@]4(C)[C@@]3(F)[C@@H](O)C[C@@]21C | 1.03 ± 0.052
15 | CC1(C)[C@@H](OC(=O)CCC(=O)O)CC[C@]2(C)[C@H]3C(=O)C=C4[C@@H]5C[C@@](C)(C(=O)O)CC[C@]5(C)CC[C@@]4(C)[C@]3(C)CC[C@@H]12 | 1.06 ± 0.014
16 | CCC(C)C(N)=O (stereo unspecified) [2-Methylbutyramide] | 1.01 ± 0.018
17 | C=CCSSSCC=C | 0.99 ± 0.042
18 | Cc1cc(O)c(C=O)c2c1C(=O)Oc1c(COC(=O)/C=C/C(=O)O)c(O)c(C(=O)O)c(C)c1O2 | 0.966 ± 0.011
19 | O=C(O)[C@@H](O)[C@H](O)[C@H](O)[C@@H](O)C(=O)O | 1 ± 0.051
20 | Nc1nc2c(ncn2[C@H]2C[C@H](O)[C@@H](CO)O2)c(=O)[nH]1 [Desoxyguanosin] | 1.004 ± 0.0078

Row | SMILES | cell viability
21 | CC(=O)/C=C\[C@@H]1[C@@]2(C)CCCC(C)(C)C2CC[C@@]1(C)O (stereo partly specified) | 1.055 ± 0.0071
22 | CC(=O)OCC(=O)[C@@]12OC3(CCCC3)O[C@@H]1C[C@H]1[C@@H]3CCC4=CC(=O)C=C[C@]4(C)[C@@]3(F)[C@@H](O)C[C@@]12C | 0.965 ± 0.023
23 | CC(=O)Oc1cccc(O)c1 | 1.07 ± 0.021
24 | CCCOc1ccccc1-c1nc2[nH]nnc2c(=O)[nH]1 | 0.909 ± 0.058
25 | CC(=O)Oc1ccc2c(c1C(C)C)CCC1C(C)(C)CCC[C@]21C (stereo partly specified) | 1.05 ± 0.05
26 | CC(=O)NO | 1.05 ± 0.057
27 | NCCc1c[nH]cn1 | 1.04 ± 0.062
28 | CC#C[C@]1(O)CC[C@H]2[C@@H]3CCC4=CC(=O)CCC4=C3[C@@H](c3ccc(N(C)C)cc3)C[C@@]21C | 0.931 ± 0.042
29 | COc1cc(O)c2c(c1)C(=O)c1cc(C)cc(O)c1C2=O | 1.01 ± 0.12
30 | N=c1ccn2c(n1)O[C@H]1[C@H](O)[C@@H](CO)O[C@H]12 | 1.15 ± 0.028
31 | CN1CCN(CCCN2c3ccccc3Sc3ccc(C(F)(F)F)cc32)CC1 | 1.09 ± 0.028
32 | CC(=O)O[C@H]1CC[C@]2(C)[C@H]3CC[C@@]4(C)[C@H](c5ccoc5)OC(=O)[C@H]5O[C@]54[C@]3(C)[C@H](OC(C)=O)C[C@H]2C1(C)C [3beta-ACETOXYDEOXODIHYDROGEDUNIN] | 0.949 ± 0.1
33 | CCCCCCNC(=O)n1cc(F)c(=O)[nH]c1=O | 1.04 ± 0.014
34 | CC12CCC3c4ccc(OCc5ccccc5)cc4CCC3C1C[C@@H](O)[C@@H]2O (stereo partly specified) | 1.01
35 | CC1CC(OC(=O)C(O)c2ccccc2)CC(C)(C)N1C (stereo unspecified) | 1.02
36 | NC(=O)N1c2ccccc2CC(=O)c2ccccc21 | 1.03 ± 0.014
